This is part of a sample that, as a whole, favours compounds with a hit. Of some 79,000 tested, about 15% had one in any assay. Active and inactive are the calls of the source. Cut-off read from the data, not from the text of the source: active = growth inhibition above about 70%; inactive = the rest.
Assay: NCI Yeast Anticancer Drug Screen. Data for the sgs1 mgt1 strain (AID 161);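 note: 0% = growth of cultures given vehicle only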
Details: S. cerevisiae sgs1 mgt1 strain, at 5.0 µM (retest, dose inferred, filed as 0.5), stronger effect = higher value
Summary of the method: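 Mutant yeast exposed to compound; growth scored against vehicle-only wells.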

Row | SMILES | growth inhibition
1 | CCN(CC)CCOC(=O)C1CCCCC1C(=O)C1CCCCC1 (stereo not drawn) | -7% (inactive)
2 | O=c1c2cc(Br)ccc2ncn1COCc1ccccc1 | 21% (inactive)
3 | C=C1C(=O)OC2C1CCC(=C)C1CC(O)C(=C)C12 (stereo not drawn) | 0% (inactive)
4 | CCC(CC)=NNc1ccc([N+](=O)[O-])cc1 | 8% (inactive)
5 | CCN(CC)CCNc1ccc(C)c2oc3ccc(O)cc3c(=O)c12 | -1% (inactive)
6 | CCOC(=O)C[P+](c1ccc(C)cc1)(c1ccc(C)cc1)c1ccc(C)cc1 | 11% (inactive)
7 | Cc1ccc(C)c(C(=O)/C=C/C(=O)O)c1 | 32% (inactive)
8 | CCCC/C=C(/CCCCOCOCCOC)[Si](C)(C)C | -1% (inactive)
9 | C=C1C2Oc3ccccc3C1N(c1ccccc1)O2 (stereo not drawn) | 4% (inactive)
10 | NC(=O)N/N=C1/CC2CCCCC2c2ccccc21 (stereo not drawn) | -2% (inactive)
11 | CC(CCN)(CCN)[N+](=O)[O-] | -4% (inactive)
12 | COC(=O)/C=C(\NC1CC(OC2C[C@](O)(C(C)=O)Cc3c(O)c4c(c(O)c32)C(=O)c2c(OC)cccc2C4=O)OC(C)C1O)C(=O)OC (stereo partly drawn) | -3% (inactive)
13 | CCOc1ccc(N=Nc2ccccc2)cc1 | -8% (inactive)
14 | O=C(CNS(=O)(=O)Cc1ccccc1)NCC(=O)NNc1ccccc1 | -5% (inactive)
15 | CC1(C)c2ccccc2Cc2cc3ccccc3nc21 | -5% (inactive)
16 | CC(=O)Nc1ccc(C(C)(C)c2ccc(C)cc2)cc1 | -1% (inactive)
17 | CC[C@]1(O)C[C@H]2[C@@H]3CCc4cc(OC)ccc4[C@H]3CC[C@]2(C)[C@H]1O | -4% (inactive)
18 | CCCCSc1nc2c([nH]1)c(=S)n(C)c(=S)n2C | 12% (inactive)

Source: PubChem BioAssay (NCI)
